Experimental data reported in PubChem BioAssay AID1159580 (chemical genetic matrix, 2015).
Several values for one entry are separate records, joined by “and”; a condition that tells them apart may be missing. Identical values can stand only once. Among all 5,500 compounds or so, about 2,000 (36%) were called active. Not shown: some 18% with an inconclusive outcome. Rule as the data show it: active = normalized growth mostly below about 0.91 (no sharp cut-off); inconclusive = no clear call, values can overlap the other calls; inactive = mostly above about 0.92. This is one part of the list.

Test: chemical genetic growth profiling, strain panel (AID 1159580);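 also: tested at 20 µM; growth read once vehicle control cultures reached saturation at 30 °C; 1 = growth at the plate median or of vehicle wells; lower values mean less growth of the strain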
Details: S. cerevisiae deletion strains, growth OD

Measured: normalized growth

CN(C(=O)CN(CCO)CC(=O)N(C)C(C)(C)Cc1ccccc1)C(C)(C)Cc1ccccc1
inactive: locus YAL021C, strain ccr4, hits give low values 1.01 | locus YAL026C, strain drs2, hits give low values 1.02 | locus YAL030W, strain snc1, hits give low values 1 | locus YBL061C, strain skt5, hits give low values 1.01 | locus YBR009C, strain hhf1, hits give low values 1.01 | locus YBR021W, strain FUR4, hits give low values 0.985 | locus YBR023C, strain chs3, hits give low values 1.01 | locus YBR171W, strain sec66, hits give low values 1.04 | locus YBR229C, strain ROT2, hits give low values 0.993 | locus YBR231C, strain swc5, hits give low values 1 | locus YBR279W, strain paf1, hits give low values 1.01 | locus YCL011C, strain gbp2, hits give low values 1.01 | locus YCL016C, strain dcc1, hits give low values 1.01 | locus YCL029C, strain bik1, hits give low values 0.97 | locus YCL061C, strain MRC1, hits give low values 1.02 | locus YCL069W, strain vba3, hits give low values 1.01 | locus YCR088W, strain abp1, hits give low values 1.01 | locus YDL005C, strain med2, hits give low values 1 | locus YDL035C, strain GPR1, hits give low values 0.954 | locus YDL040C, strain nat1, hits give low values 1 | locus YDL074C, strain BRE1, hits give low values 0.978 | locus YDL101C, strain DUN1, hits give low values 1 | locus YDL134C, strain PPH21, hits give low values 0.983 | locus YDL185W, strain tfp1, hits give low values 0.954 | locus YDL192W, strain arf1, hits give low values 0.98 | locus YDR001C, strain nth1, hits give low values 1.01 | locus YDR069C, strain doa4, hits give low values 1.01 | locus YDR101C, strain arx1, hits give low values 1 | locus YDR137W, strain rgp1, hits give low values 1.07 | locus YDR159W, strain sac3, hits give low values 0.998 | locus YDR162C, strain NBP2, hits give low values 0.957 | locus YDR195W, strain ref2 0.995 | locus YDR297W, strain sur2, hits give low values 1 | locus YDR318W, strain mcm21, hits give low values 0.979 | locus YDR334W, strain swr1, hits give low values 1.02 | locus YDR335W, strain msn5, hits give low values 1.01 | locus YDR388W, hits give low values 0.979 | locus YDR392W, strain spt3, hits give low values 0.981 | locus YDR502C, strain sam2, hits give low values 0.981 | locus YEL003W, strain gim4, hits give low values 1.01 | locus YEL037C, strain rad23, hits give low values 1.02 | locus YEL061C, strain CIN8 (second series), hits give low values 1.02 | locus YEL061C, strain CIN8, hits give low values 0.997 | locus YER015W, strain faa2, hits give low values 1.02 | locus YER016W, strain bim1, hits give low values 1.03 | locus YER110C, hits give low values 0.976 | locus YER111C, strain swi4, hits give low values 1.02 | locus YER155C, strain BEM2 (second series), hits give low values 1.02 | locus YER155C, strain BEM2, hits give low values 0.994 | locus YER167W, strain BCK2, hits give low values 0.987 | locus YFR010W, strain ubp6, hits give low values 1.01 | locus YGL078C, strain dbp3, hits give low values 0.983 | locus YGL086W, strain mad1, hits give low values 0.979 | locus YGL167C, strain pmr1, hits give low values 1.01 | locus YGL173C, strain kem1, hits give low values 1.02 | locus YGL227W, strain vid30, hits give low values 1.02 | locus YGL240W, strain doc1, hits give low values 0.986 | locus YGL248W, strain PDE1, hits give low values 1.01 | locus YGL253W, strain hxk2, hits give low values 1.03 | locus YGR078C, strain PAC10, hits give low values 1 | locus YGR135W, strain pre9, hits give low values 0.973 | locus YGR229C, strain SMI1, hits give low values 0.98 | locus YGR252W, strain gcn5, hits give low values 1.01 | locus YHR013C, strain ard1, hits give low values 1.04 | locus YHR027C, strain rpn1, hits give low values 1.02 | locus YHR030C, strain SLT2, hits give low values 0.985 and 0.989 | locus YHR079C, strain IRE1 (second series), hits give low values 0.975 | locus YHR079C, strain IRE1, hits give low values 0.98 | locus YHR094C, strain hxt1, hits give low values 0.99 | locus YHR129C, strain ARP1, hits give low values 0.992 | locus YHR142W, strain chs7, hits give low values 1.02 | locus YHR200W, strain rpn10, hits give low values 0.971 | locus YIL066C, strain RNR3, hits give low values 0.996 | locus YIL073C, strain SPO22, hits give low values 1.14 | locus YIL125W, strain kgd1, hits give low values 0.988 | locus YIR030C, strain dcg1, hits give low values 0.976 | locus YJL092W, strain hpr5, hits give low values 1.01 | locus YJL095W, strain BCK1 (second series), hits give low values 1.01 | locus YJL095W, strain BCK1, hits give low values 1.01 | locus YJL115W, strain asf1, hits give low values 1.02 | locus YJL129C, strain trk1, hits give low values 1.02 | locus YJL134W, strain LCB3, hits give low values 0.986 | locus YJL154C, strain vps35, hits give low values 1.01 | locus YJL164C, strain tpk1, hits give low values 1 | locus YJL166W, strain qcr8, hits give low values 1.01 | locus YJL168C, strain set2, hits give low values 0.989 | locus YJL187C, strain SWE1 (second series), hits give low values 1.01 | locus YJL187C, strain SWE1, hits give low values 1.01 | locus YJR043C, strain POL32, hits give low values 0.962
